From the supplement of paper PMC4206461

These compounds were tested on Pseudomonas aeruginosa PA14 dppA1-A5 penta mutant + pBBR5.DppA1 (PA14_58350) (assay: respiration area under curve with compound as sole nitrogen source, 24 h (OmniLog AUC (arbitrary units)); higher = more respiration / better utilisation as nitrogen source, active = 2000 or more).
Protocol: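 Biolog Phenotype MicroArray plates PM6-PM8: each di/tripeptide is the sole nitrogen source. Tetrazolium reduction was read in the OmniLog for 24 h at 37°C and summarised as area under the respiration curve (arbitrary units). Values below 2000 count as no respiration. Strain is the SBP penta mutant complemented with DppA1 on a plasmid under its native promoter. Lys/His/Cys peptides are excluded.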

Respiration area under curve, active:
C[C@@H](O)[C@H](N)C(=O)N[C@@H](Cc1ccccc1)C(=O)O (plate: PM8) 6440, NC(=O)CC[C@H](NC(=O)[C@@H]1CCCN1)C(=O)O (plate: PM7) 9270, N[C@@H](Cc1ccccc1)C(=O)NCC(=O)O (plate: PM7) 6420, NC(N)=NCCC[C@H](NC(=O)[C@@H](N)CCCN=C(N)N)C(=O)O (plate: PM6) 8780, CC(C)C[C@H](N)C(=O)NCC(=O)NCC(=O)O (plate: PM8) 8090, C[C@@H](NC(=O)CN)C(=O)O (plate: PM8) 3490, N[C@@H](Cc1ccccc1)C(=O)N[C@@H](CC(=O)O)C(=O)O (plate: PM8) 2600, CC(C)C[C@H](N)C(=O)N[C@@H](CC(N)=O)C(=O)O (plate: PM8) 11100, CC(C)[C@H](N)C(=O)N[C@@H](CCC(N)=O)C(=O)O (plate: PM8) 7140, CC(C)C[C@H](N)C(=O)NCC(=O)O (plate: PM6) 5940, NC(=O)CC[C@H](NC(=O)[C@@H](N)CCC(N)=O)C(=O)O (plate: PM6) 6630, CC[C@H](C)[C@H](NC(=O)CNC(=O)CN)C(=O)O (plate: PM8) 2430, CSCC[C@H](NC(=O)[C@H](C)N)C(=O)O (plate: PM8) 6710, N[C@@H](CO)C(=O)N[C@@H](Cc1ccccc1)C(=O)O (plate: PM7) 6220, C[C@@H](O)[C@H](N)C(=O)N1CCC[C@H]1C(=O)O (plate: PM7) 10700, NC(N)=NCCC[C@H](N)C(=O)N[C@@H](CO)C(=O)O (plate: PM6) 7830, C[C@@H](O)[C@H](N)C(=O)N[C@@H](CCC(=O)O)C(=O)O (plate: PM7) 5630, N[C@@H](Cc1c[nH]c2ccccc12)C(=O)N[C@@H](CO)C(=O)O (plate: PM7) 2890, C[C@H](NC(=O)[C@@H](N)Cc1ccc(O)cc1)C(=O)O (plate: PM7) 10300, CC(C)[C@H](NC(=O)[C@H](C)N)C(=O)O (plate: PM8) 7610, CC(C)C[C@H](NC(=O)[C@H](CC(C)C)NC(=O)[C@@H](N)CC(C)C)C(=O)O (plate: PM8) 3090, NCC(=O)NCC(=O)O (plate: PM6) 2050, C[C@H](N)C(=O)N[C@@H](CCC(=O)O)C(=O)O (plate: PM6) 6760, CC[C@H](C)[C@H](NC(=O)[C@@H](N)C(C)C)C(=O)O (plate: PM7) 6870, O=C(O)CNC(=O)[C@@H]1CCCN1 (plate: PM7) 6590, C[C@H](N)C(=O)N[C@@H](CC(=O)O)C(=O)O (plate: PM8) 9070, C[C@H](N)C(=O)N[C@@H](Cc1ccc(O)cc1)C(=O)O (plate: PM6) 5920, NCC(=O)N[C@@H](CC(N)=O)C(=O)O (plate: PM8) 14300

Respiration area under curve, inactive:
CSCC[C@H](N)C(=O)N[C@@H](CC(C)C)C(=O)O (plate: PM7) 1540, CC[C@H](C)[C@H](N)C(=O)N[C@@H](Cc1ccc(O)cc1)C(=O)O (plate: PM6) 655, N[C@@H](Cc1c[nH]c2ccccc12)C(=O)N[C@@H](Cc1c[nH]c2ccccc12)C(=O)O (plate: PM7) 477, CSCCC(NC(=O)C(N)CC(C)C)C(=O)O (stereo not given) (plate: PM6) 1220, N[C@@H](Cc1c[nH]c2ccccc12)C(=O)N[C@@H](Cc1ccc(O)cc1)C(=O)O (plate: PM7) 292, CC(C)C[C@H](NC(=O)[C@@H](N)CC(C)C)C(=O)O (plate: PM6) 1870, CSCC[C@H](N)C(=O)N[C@@H](Cc1ccc(O)cc1)C(=O)O (plate: PM8) 780, CC(C)C[C@H](NC(=O)CN)C(=O)O (plate: PM6) 969, CSCCC(N)C(=O)NC(CCSC)C(=O)O (stereo not given) (plate: PM7) 0, N[C@@H](CC(=O)O)C(=O)N[C@@H](CCC(=O)O)C(=O)O (plate: PM6) 437, CC(C)C[C@H](NC(=O)[C@@H](N)CC(=O)O)C(=O)O (plate: PM6) 984, N[C@@H](CC(=O)O)C(=O)N[C@@H](Cc1ccccc1)C(=O)O (plate: PM6) 1720
